Measurements as given in the supplement of paper PMC10849652.
Of roughly 8,800 targets only a part is listed; those with a hit were picked by preference. About 0.5% of all pairs of compound and target were hits. A number with no mark means an inactive call.

Assays:
Assay in all cases: log2 fold change, soluble protein after heating vs DMSO (PISA); higher = thermal stabilisation; K562 lysate, 10 uM; active = over 0.2 and 3.5 SD of the protein, either way, in both replicates (recomputed)
vemurafenib = compound: CCCS(=O)(=O)Nc1ccc(F)c(C(=O)c2c[nH]c3ncc(-c4ccc(Cl)cc4)cc23)c1F [vemurafenib]
Procedure, shortened: (§1)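 K562 pellets were dounce-homogenised in PBS pH 7.4 with 1 mM MgCl2, and the crude extract at 1 mg/mL protein was treated with 10 μM compound for 30 min. Aliquots were heated for 3 min across 48°C-58°C, pooled, and brought to 0.5% NP-40 at 4°C; soluble protein was the supernatant after 21,000xg for 90 min. Soluble protein was quantified by TMTpro 16plex LC-MS/MS with channel sums equalised, and reported as log2 fold change in thermal stability against DMSO controls, with values from duplicates.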

[1] = compound: CCCS(=O)(=O)Nc1ccc(F)c(C(=O)c2c[nH]c3ncc(Cl)cc23)c1F
Procedure, shortened: as §1

barasertib = compound: CCN(CCCOc1ccc2c(Nc3cc(CC(=O)Nc4cccc(F)c4)[nH]n3)ncnc2c1)CCOP(=O)(O)O [barasertib]
Procedure, shortened: as §1

[2] = compound: CC[C@@H]1C(=O)N(C)c2cnc(Nc3ccc(C(=O)NC4CCN(C)CC4)cc3OC)nc2N1C1CCCC1
Procedure, shortened: as §1

volasertib = compound: CC[C@@H]1C(=O)N(C)c2cnc(Nc3ccc(C(=O)N[C@H]4CC[C@H](N5CCN(CC6CC6)CC5)CC4)cc3OC)nc2N1C(C)C [volasertib]
Procedure, shortened: as §1

[3] = compound: CCn1c(C(=O)N(C2CC2)C2CC2)cc2c3c(ncn3C)c(Nc3cc(C)n(C)n3)nc21
Procedure, shortened: as §1

[4] = compound: CCn1cc(-c2ccnc3[nH]c(-c4cccc(CN(C)C)c4)cc23)c(-c2ccc(NC(=O)N(C)C)cc2)n1
Procedure, shortened: as §1

[5] = compound: CN1CCC(CNc2ccc3ncc(-c4cccc(OC(F)(F)F)c4)n3n2)CC1
Procedure, shortened: as §1

saracatinib = compound: CN1CCN(CCOc2cc(OC3CCOCC3)c3c(Nc4c(Cl)ccc5c4OCO5)ncnc3c2)CC1 [saracatinib]
Procedure, shortened: as §1

sotrastaurin = compound: CN1CCN(c2nc(C3=C(c4c[nH]c5ccccc45)C(=O)NC3=O)c3ccccc3n2)CC1 [sotrastaurin]
Procedure, shortened: as §1

Chain of UniProt P22676 (P22676 whole entry, looked up): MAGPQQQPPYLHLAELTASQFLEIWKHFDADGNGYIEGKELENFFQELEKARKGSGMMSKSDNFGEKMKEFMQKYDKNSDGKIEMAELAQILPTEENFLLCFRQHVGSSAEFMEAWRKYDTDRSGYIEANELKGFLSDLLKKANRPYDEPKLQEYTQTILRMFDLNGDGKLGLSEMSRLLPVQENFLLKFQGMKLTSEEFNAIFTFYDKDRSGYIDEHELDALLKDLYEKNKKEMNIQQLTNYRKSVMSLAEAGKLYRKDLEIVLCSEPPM
Chain of UniProt Q96B23 (Q96B23 whole entry, looked up): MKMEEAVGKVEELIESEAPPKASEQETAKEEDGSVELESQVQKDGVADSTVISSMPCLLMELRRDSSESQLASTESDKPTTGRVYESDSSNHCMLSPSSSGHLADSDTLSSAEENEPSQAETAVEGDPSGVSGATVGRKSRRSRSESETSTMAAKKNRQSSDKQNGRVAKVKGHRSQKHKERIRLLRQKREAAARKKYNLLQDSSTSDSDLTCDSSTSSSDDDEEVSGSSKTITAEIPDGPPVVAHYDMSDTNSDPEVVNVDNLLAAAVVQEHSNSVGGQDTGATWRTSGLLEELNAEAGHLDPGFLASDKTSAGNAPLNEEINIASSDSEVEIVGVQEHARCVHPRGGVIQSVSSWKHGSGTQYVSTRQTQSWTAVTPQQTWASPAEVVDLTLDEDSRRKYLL
Chain of UniProt Q15834 (Q15834 whole entry, looked up): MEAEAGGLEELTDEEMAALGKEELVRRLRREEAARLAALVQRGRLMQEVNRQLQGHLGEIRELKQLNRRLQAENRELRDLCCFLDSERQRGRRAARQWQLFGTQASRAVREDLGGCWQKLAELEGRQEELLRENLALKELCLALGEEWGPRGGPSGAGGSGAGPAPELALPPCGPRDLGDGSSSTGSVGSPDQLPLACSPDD
Chain of UniProt Q8N5S9 (Q8N5S9 whole entry, looked up): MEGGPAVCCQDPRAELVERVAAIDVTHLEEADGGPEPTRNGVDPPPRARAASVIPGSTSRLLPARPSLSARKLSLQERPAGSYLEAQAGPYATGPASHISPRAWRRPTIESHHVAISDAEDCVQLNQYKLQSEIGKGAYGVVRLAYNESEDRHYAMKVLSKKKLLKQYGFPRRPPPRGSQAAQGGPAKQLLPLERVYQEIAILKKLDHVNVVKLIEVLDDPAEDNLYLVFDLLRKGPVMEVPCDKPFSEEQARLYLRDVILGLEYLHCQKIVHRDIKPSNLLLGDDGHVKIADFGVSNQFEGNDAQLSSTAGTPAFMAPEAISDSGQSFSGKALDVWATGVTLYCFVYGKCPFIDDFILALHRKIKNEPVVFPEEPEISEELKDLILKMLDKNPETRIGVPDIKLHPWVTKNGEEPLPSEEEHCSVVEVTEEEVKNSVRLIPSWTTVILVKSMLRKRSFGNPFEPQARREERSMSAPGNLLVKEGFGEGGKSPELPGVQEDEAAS
Chain of UniProt Q9Y297 (Q9Y297 whole entry, looked up): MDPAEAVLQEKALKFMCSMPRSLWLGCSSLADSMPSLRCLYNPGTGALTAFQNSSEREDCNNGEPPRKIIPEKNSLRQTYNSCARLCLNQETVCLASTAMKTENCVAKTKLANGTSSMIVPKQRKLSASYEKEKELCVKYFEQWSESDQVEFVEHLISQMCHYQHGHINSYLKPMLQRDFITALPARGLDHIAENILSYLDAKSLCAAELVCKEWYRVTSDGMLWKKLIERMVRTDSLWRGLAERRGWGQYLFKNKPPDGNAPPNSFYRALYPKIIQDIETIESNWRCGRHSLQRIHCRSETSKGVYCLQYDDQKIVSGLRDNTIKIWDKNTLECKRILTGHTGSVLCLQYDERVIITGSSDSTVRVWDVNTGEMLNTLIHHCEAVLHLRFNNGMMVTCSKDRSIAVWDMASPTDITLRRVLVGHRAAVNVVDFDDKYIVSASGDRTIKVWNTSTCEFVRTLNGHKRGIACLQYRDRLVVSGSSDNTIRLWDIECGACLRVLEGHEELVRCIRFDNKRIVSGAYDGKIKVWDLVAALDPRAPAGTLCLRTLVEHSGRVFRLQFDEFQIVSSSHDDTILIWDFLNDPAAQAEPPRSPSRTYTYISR
Chain of UniProt Q6P4E1 (Q6P4E1 whole entry, looked up): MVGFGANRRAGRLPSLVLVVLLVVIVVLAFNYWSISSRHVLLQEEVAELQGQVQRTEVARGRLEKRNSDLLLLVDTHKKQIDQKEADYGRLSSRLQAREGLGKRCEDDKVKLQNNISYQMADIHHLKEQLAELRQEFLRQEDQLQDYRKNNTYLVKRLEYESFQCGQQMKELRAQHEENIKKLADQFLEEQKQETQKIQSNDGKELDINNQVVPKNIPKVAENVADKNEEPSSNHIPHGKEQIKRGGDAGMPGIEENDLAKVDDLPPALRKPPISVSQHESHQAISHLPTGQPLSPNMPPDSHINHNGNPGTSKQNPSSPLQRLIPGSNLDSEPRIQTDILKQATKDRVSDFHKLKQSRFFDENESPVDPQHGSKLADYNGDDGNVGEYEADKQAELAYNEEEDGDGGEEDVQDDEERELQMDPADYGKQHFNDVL
Chain of UniProt O00748 (O00748 whole entry, looked up): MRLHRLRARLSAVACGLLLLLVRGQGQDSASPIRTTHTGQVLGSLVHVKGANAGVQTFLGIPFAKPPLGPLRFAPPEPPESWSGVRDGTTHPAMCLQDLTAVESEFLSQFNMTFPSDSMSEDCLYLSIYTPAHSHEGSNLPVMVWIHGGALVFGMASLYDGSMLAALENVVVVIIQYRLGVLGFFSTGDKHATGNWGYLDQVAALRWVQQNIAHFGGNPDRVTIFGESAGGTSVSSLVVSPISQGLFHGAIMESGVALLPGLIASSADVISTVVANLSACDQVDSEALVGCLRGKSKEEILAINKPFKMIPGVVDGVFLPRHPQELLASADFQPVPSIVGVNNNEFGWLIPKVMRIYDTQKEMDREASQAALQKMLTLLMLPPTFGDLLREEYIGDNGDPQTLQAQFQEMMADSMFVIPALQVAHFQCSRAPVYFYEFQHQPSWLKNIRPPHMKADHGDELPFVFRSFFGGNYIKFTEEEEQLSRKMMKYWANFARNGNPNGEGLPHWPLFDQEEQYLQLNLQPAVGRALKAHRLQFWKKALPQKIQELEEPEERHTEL
Chain of UniProt Q9Y2V2 (Q9Y2V2 whole entry, looked up): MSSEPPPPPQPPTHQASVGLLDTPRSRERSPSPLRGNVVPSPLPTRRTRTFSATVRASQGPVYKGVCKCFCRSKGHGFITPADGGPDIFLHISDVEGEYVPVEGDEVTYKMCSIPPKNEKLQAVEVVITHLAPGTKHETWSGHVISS
Chain of UniProt Q8N4Q1 (Q8N4Q1 whole entry, looked up): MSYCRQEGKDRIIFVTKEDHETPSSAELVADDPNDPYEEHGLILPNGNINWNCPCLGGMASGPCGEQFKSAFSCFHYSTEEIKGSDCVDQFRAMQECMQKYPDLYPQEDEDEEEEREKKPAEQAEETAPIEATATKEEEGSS
Chain of UniProt P25440 (P25440 whole entry, looked up): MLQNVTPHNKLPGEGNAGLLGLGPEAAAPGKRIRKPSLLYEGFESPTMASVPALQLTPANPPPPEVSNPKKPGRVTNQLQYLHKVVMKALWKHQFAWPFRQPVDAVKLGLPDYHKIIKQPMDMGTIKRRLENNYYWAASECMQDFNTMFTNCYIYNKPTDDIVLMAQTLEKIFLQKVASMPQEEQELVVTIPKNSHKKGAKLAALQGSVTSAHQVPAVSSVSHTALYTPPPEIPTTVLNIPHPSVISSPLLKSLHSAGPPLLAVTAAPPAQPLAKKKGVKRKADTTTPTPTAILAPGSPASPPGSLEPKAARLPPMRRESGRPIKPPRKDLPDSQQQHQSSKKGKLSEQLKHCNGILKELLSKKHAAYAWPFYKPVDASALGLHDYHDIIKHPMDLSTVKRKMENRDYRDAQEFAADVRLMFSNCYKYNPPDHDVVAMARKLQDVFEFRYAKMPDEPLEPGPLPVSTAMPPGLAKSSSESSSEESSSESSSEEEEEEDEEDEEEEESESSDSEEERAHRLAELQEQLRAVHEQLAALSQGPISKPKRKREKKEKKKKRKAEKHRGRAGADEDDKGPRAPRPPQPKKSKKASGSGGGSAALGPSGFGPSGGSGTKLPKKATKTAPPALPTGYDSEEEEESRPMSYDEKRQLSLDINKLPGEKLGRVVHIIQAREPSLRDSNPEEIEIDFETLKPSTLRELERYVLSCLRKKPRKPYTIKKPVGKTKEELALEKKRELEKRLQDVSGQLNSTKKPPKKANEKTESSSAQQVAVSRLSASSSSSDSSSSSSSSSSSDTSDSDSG
Chain of UniProt A6NDU8 (A6NDU8 whole entry, looked up): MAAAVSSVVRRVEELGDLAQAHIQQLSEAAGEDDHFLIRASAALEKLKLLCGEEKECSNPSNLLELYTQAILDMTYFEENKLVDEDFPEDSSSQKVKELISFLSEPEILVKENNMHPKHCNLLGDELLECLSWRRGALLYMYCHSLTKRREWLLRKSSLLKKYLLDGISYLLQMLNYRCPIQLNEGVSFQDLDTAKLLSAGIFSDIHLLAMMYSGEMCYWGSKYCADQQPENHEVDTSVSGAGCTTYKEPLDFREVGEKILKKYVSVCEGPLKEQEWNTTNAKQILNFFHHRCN
Chain of UniProt Q9H3K6 (Q9H3K6 whole entry, looked up): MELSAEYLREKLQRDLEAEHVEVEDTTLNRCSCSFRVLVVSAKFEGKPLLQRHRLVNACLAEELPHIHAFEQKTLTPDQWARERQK
Chain of UniProt P83916 (P83916 whole entry, looked up): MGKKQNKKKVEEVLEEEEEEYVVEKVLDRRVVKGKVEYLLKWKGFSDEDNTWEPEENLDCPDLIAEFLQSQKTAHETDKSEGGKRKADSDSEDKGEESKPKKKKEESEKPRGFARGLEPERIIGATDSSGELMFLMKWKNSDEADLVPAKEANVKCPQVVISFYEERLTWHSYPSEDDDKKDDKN
Chain of UniProt Q8WUX2 (Q8WUX2 whole entry, looked up): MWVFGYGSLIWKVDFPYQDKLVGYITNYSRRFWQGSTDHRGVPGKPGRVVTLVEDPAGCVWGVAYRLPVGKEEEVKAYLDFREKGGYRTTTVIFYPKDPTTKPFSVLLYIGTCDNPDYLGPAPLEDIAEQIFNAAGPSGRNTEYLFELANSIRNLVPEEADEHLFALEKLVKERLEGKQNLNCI

Row | Target | log2 fold change (vemurafenib) | log2 fold change [1] | log2 fold change (barasertib) | log2 fold change [2] | log2 fold change (volasertib) | log2 fold change [3] | log2 fold change [4] | log2 fold change [5] | log2 fold change (saracatinib) | log2 fold change (sotrastaurin)
1 | BTAF1 (UniProt O14981) | 0.029 | 0.026 | 0.029 | -0.029 | -0.058 | 0.045 | -0.138 | 0.051 | 0.008 | 0.006
2 | CENPQ (UniProt Q7L2Z9) | 0.069 | -0.167 | 0.038 | -0.023 | -0.115 | -0.084 | -0.44 (active) | 0.095 | 0.033 | 0.023
3 | CHAC2 (UniProt Q8WUX2) | -0.028 | -0.004 | -0.006 | -0.044 | 0.006 | 0.02 | 0.649 (active) | -0.154 | -0.018 | -0.031
4 | CHD1L (UniProt Q86WJ1) | 0.033 | 0.011 | 0.062 | -0.029 | -0.09 | 0.024 | -0.053 | -0.054 | 0 | -0.001
5 | CHD5 (UniProt Q8TDI0) | -0.034 | 0.022 | 0.034 | 0.165 | -0.028 | -0.026 | 0.051 | -0.019 | 0.026 | 0.026
6 | BTRC (UniProt Q9Y297) | -0.002 | 0.023 | 0.052 | 0.076 | -0.041 | -0.088 | 0.073 | 0.067 | – | –
7 | C5orf51 (UniProt A6NDU8) | -0.002 | 0.009 | 0.046 | -0.014 | -0.029 | 0.053 | 0.036 | -0.137 | 0.016 | 0.036
8 | CDK5RAP3 isoform 4 (UniProt Q96JB5) | 0.023 | 0.013 | 0.022 | -0.008 | -0.051 | 0.029 | -0.313 (active) | 0.216 | -0.002 | -0.021
9 | CHCHD4 isoform 2 (UniProt Q8N4Q1) | 0.144 | 0.015 | 0.109 | 0.072 | 0.057 | -0.1 | -0.415 (active) | 0.228 | 0.05 | -0.007
10 | CDS2 (UniProt O95674) | 0.09 | 0.041 | 0.027 | 0.026 | 0.005 | -0.006 | 0.015 | 0.004 | -0.053 | 0.037
11 | CES2 isoform 4 (UniProt O00748) | 0.03 | -0.024 | -0.052 | -0.012 | 0.004 | -0.046 | 0.002 | 0.034 | -0.001 | -0.017
12 | CCDC32 isoform 2 (UniProt Q9BV29) | 0.007 | 0 | 0.351 | -0.041 | 0.021 | -0.061 | -0.246 | 0.065 | 0.021 | -0.012
13 | CAMKK1 isoform 2 (UniProt Q8N5S9) | -0.041 | -0.062 | 0.11 | 0.103 | 0.136 | 0.115 | -0.204 | 0.041 | -0.063 | -0.013
14 | CARHSP1 (UniProt Q9Y2V2) | 0.032 | -0.015 | 0.024 | 0.033 | -0.024 | -0.061 | -0.02 | 0.044 | 0 | -0.042
15 | CELF1 isoform 4 (UniProt Q92879) | 0.024 | 0.014 | 0.03 | -0.044 | -0.133 | 0.012 | 0.08 | -0.08 | 0.035 | 0.054
16 | CDC42BPA isoform 6 (UniProt Q5VT25) | 0.01 | 0.036 | -0.006 | -0.111 | -0.043 | 0.021 | 0.062 | -0.118 | -0.021 | -0.023
17 | CCPG1 isoform 5 (UniProt Q9ULG6) | 0.082 | -0.038 | 0.034 | 0.066 | 0 | 0.071 | -0.081 | 0.04 | 0.049 | 0.051
18 | CASC4 (UniProt Q6P4E1) | 0 | 0.02 | -0.02 | 0.009 | 0.017 | 0.022 | -0.05 | -0.008 | -0.003 | -0.004
19 | BOLA2 (UniProt Q9H3K6) | -0.086 | -0.043 | 0.129 | -0.068 | 0.004 | 0.067 | 0.604 (active) | -0.04 | -0.033 | -0.038
20 | CALB2 (UniProt P22676) | 0.064 | 0.046 | 0.375 (active) | -0.036 | 0.017 | 0.023 | -0.065 | 0.066 | -0.008 | -0.061
21 | CDC16 (UniProt Q13042) | -0.042 | 0.001 | -0.018 | -0.074 | -0.063 | 0.043 | 0.046 | -0.041 | -0.005 | 0.02
22 | C19orf54 (UniProt Q5BKX5) | 0.08 | -0.028 | 0.002 | -0.043 | -0.058 | -0.06 | 0.013 | 0.003 | -0.027 | -0.027
23 | C18orf25 (UniProt Q96B23) | -0.014 | 0.014 | 0.004 | 0.1 | -0.013 | -0.059 | -0.035 | 0.015 | -0.032 | 0.009
24 | CBX1 (UniProt P83916) | 0.001 | 0.015 | -0.075 | 0.028 | 0.01 | 0.006 | 0.301 (active) | -0.111 | -0.003 | 0.038
25 | CAMLG (UniProt P49069) | -0.027 | 0 | -0.021 | 0.026 | 0.002 | -0.089 | 0.257 (active) | -0.04 | -0.026 | -0.002
26 | CCDC85B (UniProt Q15834) | -0.317 | 0.04 | -0.047 | 0.086 | 0.345 | 0.007 | 0.126 | -0.01 | 0.163 | -0.035
27 | CAMK2G isoform 8 (UniProt Q13555) | 0.067 | -0.03 | 0.058 | 0.102 | -0.033 | -0.079 | -0.001 | 0.022 | 0.086 | 0.345 (active)
28 | ATXN2 (UniProt F8WB05) | -0.153 | -0.024 | 0.057 | -0.013 | -0.087 | -0.005 | 0.094 | -0.004 | 0.05 | 0.086
29 | BLM (UniProt P54132) | 0.007 | 0.013 | -0.071 | -0.063 | -0.029 | 0.054 | 0.247 | -0.14 | -0.014 | -0.01
30 | BRD2 isoform 2 (UniProt P25440) | 0.033 | -0.153 | -0.053 | 0.548 (active) | 0.369 | 0.042 | 0.617 (active) | -0.066 | -0.047 | -0.1
